Screens as filed in PubChem.
IL1B secr inh – qHTS for Inhibitors of Inflammasome Signaling: IL-1-beta AlphaLISA Primary Screen; activity change, % at 57.5 µM; hit rate 4.7% among 360,000; AID 743279, 2014; THP-1 LPS/ATP IL-1B secretion, AlphaLISA, 16 h; stronger effect = lower value; in the data active = activity change below about -50%; inconclusive = mostly about -30% to -49%
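Secreted IL-1B measured by AlphaLISA bead assay after 16 h compound exposure of THP-1 cells; compounds (final up to 57.5 uM) added 1 h before LPS (250 ng/mL) and ATP (1.25 mM) stimulation; lower signal means less secretion.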
DT40 TDP1 CPT – qHTS for Inhibitors of human tyrosyl-DNA phosphodiesterase 1 (TDP1): qHTS in cells in presence of CPT | chicken DT40 Tdp1-/-;hTDP1 cells + 20 nM CPT, ATP luminescence, 48 h | Potency, µM (series often up to 46.2 µM), inactives show at the highest dose activity change, negative = growth inhibition, usual class: inhibitors | hit rate 12% among 420,000 | AID 686979, 2013; note: potency is the fitted concentration of half-maximal effect; nearly all actives have a fitted effect of over 55% in size
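Chicken DT40 Tdp1-/- cells complemented with human TDP1, 400 cells/well, exposed to compounds plus 20 nM camptothecin for at least 48 h at 37 C; viability read as ATP content by CellTiter-Glo luminescence.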
CtBP-E1A inh – qHTS Assay for Inhibitors of the CtBP/E1A Interaction. CtBP / adenovirus E1A interaction (AlphaScreen). hit rate 0.49% among 340,000. activity change, % (test concentration not listed). AID 651724, 2012. AlphaScreen GST-E1A/His-CtBP binding, 1536-well; stronger effect = lower value; in the data active = activity change below about -65%; inconclusive = mostly about -30% to -63%
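Steps: dispense buffer (Tris pH 8.0, NaCl 300 mM, TCEP 1 mM, BSA, Tween 20); add 5X protein mix (GST-E1A, His-CtBP, 125 nM each); pin 23 nL compound; 2 h at 37 °C, dark; add 5X beads (50 ug/mL); 1 h; read.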
Six1-Eya2 inh – qHTS Assay for Inhibitors of the Six1/Eya2 Interaction; hit rate 0.56% among 360,000; activity change, % (concentration not given with the values); AID 651725, 2012; AlphaScreen GST-Six1/His-Eya2 binding, biochemical; stronger effect = lower value; Homeobox protein SIX1 (Homo sapiens) + Protein phosphatase EYA2 (Homo sapiens), …; in the data active = activity change below about -65%; inconclusive = mostly about -30% to -63%
Target sequence (O00167 whole entry, looked up): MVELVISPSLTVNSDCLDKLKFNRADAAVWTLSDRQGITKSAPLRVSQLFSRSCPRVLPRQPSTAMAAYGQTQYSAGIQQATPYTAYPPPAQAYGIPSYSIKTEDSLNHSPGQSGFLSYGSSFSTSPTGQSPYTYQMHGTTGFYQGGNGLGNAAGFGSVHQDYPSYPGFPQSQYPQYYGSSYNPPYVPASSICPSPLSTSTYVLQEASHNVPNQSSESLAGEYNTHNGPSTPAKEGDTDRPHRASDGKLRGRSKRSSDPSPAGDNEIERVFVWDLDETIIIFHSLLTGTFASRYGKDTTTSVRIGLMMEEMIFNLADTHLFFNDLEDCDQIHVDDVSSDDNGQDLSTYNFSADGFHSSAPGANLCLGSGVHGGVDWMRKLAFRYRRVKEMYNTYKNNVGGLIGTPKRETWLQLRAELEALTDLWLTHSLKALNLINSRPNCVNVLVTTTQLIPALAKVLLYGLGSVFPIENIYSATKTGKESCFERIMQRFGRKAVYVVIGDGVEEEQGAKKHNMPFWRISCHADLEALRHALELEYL
Target sequence (Q15475 whole entry, looked up): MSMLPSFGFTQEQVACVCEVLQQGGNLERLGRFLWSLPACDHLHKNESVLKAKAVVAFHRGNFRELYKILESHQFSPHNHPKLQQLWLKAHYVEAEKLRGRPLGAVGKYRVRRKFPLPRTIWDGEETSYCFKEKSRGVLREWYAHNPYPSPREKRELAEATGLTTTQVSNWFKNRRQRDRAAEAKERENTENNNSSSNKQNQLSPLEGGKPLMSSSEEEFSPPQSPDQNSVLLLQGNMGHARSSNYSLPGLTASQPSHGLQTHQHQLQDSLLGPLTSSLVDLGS
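GST-Six1 + His-Eya2 (5X stock: 250/500 nM); Tris pH 8.0, 300 mM NaCl, 0.05% BSA, 0.02% Tween 20; GSH donor/Ni acceptor beads; 1 h 37 °C dark; AlphaScreen readout.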
TDP1 block – qHTS Assay for Inhibitors of Tyrosyl-DNA Phosphodiesterase (TDP1); Tyrosyl-DNA phosphodiesterase 1 (Homo sapiens), Q9NUW8; recombinant TDP1, AlphaScreen DNA substrate cleavage; Potency, µM (top dose mostly 130 µM), without a hit: at the highest dose activity change, negative = inhibition, usual class: inhibitors; hit rate 0.28% among 350,000; note: potency is the fitted concentration of half-maximal effect; nearly all actives have a fitted effect of over 40% in size
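Recombinant human Tdp1 (E. coli-expressed, 1 nM final) preincubated with compounds 15 min at room temperature, then 5'-biotin/3'-phosphotyrosine-FITC DNA substrate (15 nM final) added for 5 min. AlphaScreen beads (10 ug/ml final) added 10 min; cleavage lowers signal.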
TDP1 cell noCPT – qHTS for Inhibitors of human tyrosyl-DNA phosphodiesterase 1 (TDP1): qHTS in cells in absence of CPT. Potency, µM (highest dose often 46.2 µM), for the others: top-dose activity change, negative = growth inhibition, hits mostly inhibitors. hit rate 15% among 420,000. DT40 Tdp1-/- hTDP1 cells, no CPT, ATP luminescence, 48 h; note: potency is the fitted concentration of half-maximal effect; nearly all actives have a fitted effect of over 55% in size
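Stably hTDP1-transfected Tdp1-null chicken DT40 cells were treated with library compounds minus camptothecin and grown for at least 48 hr at 37 °C, after which cellular ATP was quantified by luminescence.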
An asterisk follows results filed as active; u = inconclusive; x = no result given; [ ] = another dose, or the depositor's remark. Rows were chosen to be rich in hits. Some 18% of all compounds tested hit in one or more screens of this group. Unless noted, calls come from the whole dose curve; as a rule, active = well fitted curve in the direction sought with a large enough effect; inconclusive = small, poorly fitted or top-dose-only effect, or another doubt; inactive = no such curve, though single readings can be large; an effect the other way counts as inactive or inconclusive. % is set by controls: 0 for no effect and ±100 for the full control effect.

SMILES | IL1B secr inh | DT40 TDP1 CPT | CtBP-E1A inh | Six1-Eya2 inh | TDP1 block | TDP1 cell noCPT
Cn1cccc1C(=O)NC1CCCCCC1 | -2.0 | -9.4% | x | -1.9 | 1.7% | -21.2%
Cc1ccc(C)c(-c2nnc(NC(=O)CCS(=O)(=O)c3ccccc3)o2)c1 | 5.9 | u | 4.6 | -0.5 | 6.4% | u
CC(C)N(C)CCOC(=O)c1ccccc1Br | -3.9 | 16.4µM* | -5.5 | -7.1 | 0.0% | u
O=C(COc1ccccc1)NCC(=O)Nc1cccc2ccccc12 | 12.3 | 2.8% | -10.7 | 7.5 | 2.7% | -21.3%
COc1ccc(NC(=O)c2cc(-c3ccccc3F)no2)cc1 | x | -24.6% | x | x | -7.8% | u
Cc1ccc(C2=NC(c3ccccc3)=Nc3ccc(Cl)cc3N2)cc1 | x | u | x | x | 7.0% | 23.1µM*
Fc1ccccc1CNc1nc(-c2cccnc2)nc2ccccc12 | -96.9* | u | u | u | 2.2%[0.0935 µM] | 23.1µM*
C[C@@]12C(=O)Nc3ccccc3C(=O)N1[C@H]1c3cc(Br)ccc3OC[C@@H]1[C@@H]2c1ccccc1 | -4.9 | u | -9.5 | -8.7 | 1.1% | u
Cc1cc(C)n2nc(C(=O)N/N=C/c3ccc(O)cc3)nc2n1 | 18.7 | 31.0% | -0.5 | -8.2 | 7.2% | -6.3%
Cc1cccc(CNc2ncncc2-c2ccc3c(c2)OCO3)c1 | x | u | x | x | -7.3%[56.1 µM] | u
N=c1n(CCN2CCOCC2)c2ccccc2n1Cc1ccccc1Br | -27.7 | u | -1.8 | -1.2 | 4.8% | u
CC(=O)c1ccc(OCCn2c(SCC(=O)O)nc3ccccc32)cc1 | -25.0 | 3.6% | -10.7 | -2.8 | 2.0% | 17.9%
CCO[C@H]1OC(C(=O)Nc2ccccc2)=C[C@@H](c2ccc(Br)cc2)[C@@H]1CCCO | 0.0 | 16.4µM* | -14.1 | -8.4 | 2.6% | 18.4µM*
Cn1c(CCN2CCN(c3ccccn3)CC2)nc2cc(NC(=O)COc3ccccc3)ccc21 | -13.6 | u | x | -9.7 | 4.3% | 25.9µM*
COc1ccc(CN(C)C(=O)C(Cc2ccccc2)NC(=O)c2ccccc2)c(OC)c1 (stereo not drawn) | -24.4 | u | -17.4 | -0.9 | x | 20.6µM*
O=C(Nc1ccc(-c2nnc3n2CCCCC3)cc1)c1cnccn1 | 11.8 | 4.2% | -8.9 | -2.1 | -1.1% | -4.0%
COC(=O)c1cc(NS(=O)(=O)c2ccc(N3CCOCC3)c(NC(C)=O)c2)cc(C(=O)OC)c1 | 38.8 | 33.5% | 17.5 | 3.5 | 1.8% | 20.0%
CCOc1cc(C(=O)Nc2ccc(-c3cn4cccnc4n3)cc2)cc(OCC)c1OCC | x | 11.6µM* | x | x | 9.0% | 9.2µM*
COc1ccc(CNC(=S)Nc2ccccc2Cl)cc1 | 0.0 | -12.2% | -14.4 | 2.1 | x | -12.1%
COC(=O)[C@@]1(Cc2ccc(F)cc2)[C@H]2c3cc(C(=O)N(C)C)n(C)c3C[C@H]2CN1C(=O)c1ccccc1 | -6.9 | u | -2.2 | -4.2 | 12.9% | u
COc1ccc(-c2ccc(C(=O)Nc3ccc(OC)nc3)c3occc23)c(C)c1 | 7.9 | 0.366µM* | -22.5 | 0.8 | x | 14.6µM*
COc1ccc(C(=O)N[C@H](C(=O)NCc2ccc(C)cc2)C(C)C)cc1 | -19.3 | -4.6% | 4.1 | 6.1 | 8.9% | -28.8%
COc1ccc2c(=O)c(OC)c(-c3ccccc3)oc2c1 | x | u | x | x | 6.1%[56.1 µM] | 7.31µM*
CC(NC(=O)CSc1nc2c(c(C(F)(F)F)n1)CCc1ccccc1-2)c1ccccc1 (stereo not drawn) | -16.2 | u | -0.8 | 2.3 | 2.6% | 23.1µM*
C=C1C(=O)O[C@H]2C1CC[C@@](C)(O)C13C=CC(C)(C21)C1(C3)C(=O)O[C@@H]2C3C(C)=CCC3[C@](C)(O)C[C@H](OC(C)=O)C21 (stereo partly drawn) | -93.5* | u | x | -0.2 | 7.7% | 16.4µM*
SMILES | IL1B secr inh | DT40 TDP1 CPT | CtBP-E1A inh | Six1-Eya2 inh | TDP1 block | TDP1 cell noCPT
CCN1CCC(O)(/C=C/c2ccc(C(C)C)cc2)C(C(=O)/C=C/c2ccc(C(C)C)cc2)C1 (stereo not drawn) | -116.9* | 14.6µM* | -4.8 | 1.5 | x | 23.1µM*
CCOc1ccc(C2CC(=O)Nc3nc(SCc4ccccc4C)[nH]c(=O)c32)cc1OC (stereo not drawn) | x | u | x | x | 0.5% | 14.6µM*
Cc1cc(NC(=O)c2ccccc2Cl)ccc1NC(=O)c1ccccc1 | x | 0.8% | x | x | 0.4%[12.3 µM] | -23.9%
C/C(N)=C(/C#N)C(=O)CSc1nnc(C)n1-c1ccccc1 | 12.3 | 3.3% | 1.8 | -2.2 | 1.3% | 3.5%
COc1ccc(-c2ccc3[nH]c4c(c3c2)CCN2C(=O)[C@@H]([C@H](C)O)[C@@H](N(C)C(=O)Nc3cc(Cl)cc(Cl)c3)C[C@@H]42)cc1 | u | 23.1µM* | -12.4 | -24.8 | x | 14.6µM*
Cc1cc(N=Nc2ccc(Cl)cc2)cc(CN2CCCC2)c1O | -6.7 | u | u | u | 11.4% | u
CCOC(=O)c1sc(NC(=O)CSc2n[nH]c(-c3ccc(Cl)cc3Cl)n2)c(C#N)c1C | 0.0 | u | 1.3 | -1.1 | 3.8% | 16.4µM*
COCCNC(=O)c1c[nH]c2ccc(S(=O)(=O)N3CCc4ccccc43)cc2c1=O | u | 14.6µM* | 3.8 | 0.8 | -2.7% | 6.51µM*
CN(C)CCOC(=O)c1ccc2[nH]c3c(c2c1)CSCC3 | -73.7* | -23.7% | -4.2 | -9.0 | x | -17.1%
COc1c(F)c(F)c(C(=O)Nc2ccc(-c3nc4ccccc4[nH]3)cc2)c(F)c1F | 9.4 | 6.51µM* | x | 6.3 | 5.5% | 4.61µM*
Cc1ccc(NC(=O)Cn2c(=O)c3cccn3c3ccccc32)c(C)c1 | u | -5.7% | 4.8 | 1.7 | -1.4% | 1.8%
O=C1c2cccc3c(N4CCCCC4)ccc(c23)C(=O)N1c1ccc(O)cc1 | -4.3 | u | 15.9 | 10.4 | -6.5% | 23.1µM*
C/C(=N\NC(=O)c1cccc(F)c1)c1cccc(NC(=O)c2ccc(F)cc2)c1 | -4.7 | -0.9% | 5.1 | 7.8 | 2.4% | -15.5%
COc1ccc(-c2nn(-c3ccccc3)cc2/C=C/C(=O)OCC(=O)Nc2cccc(C#N)c2)cc1 | 0.0 | u | -4.6 | 1.9 | -4.6% | u
CCC1(C2CCN(Cc3cc4ccccc4o3)CC2)NC(=O)N(CC2COc3ccccc3O2)C1=O (stereo not drawn) | x | u | x | x | x | 20.6µM*
CCN(CC)CCN(C(=O)c1cc2c(ccc3ccccc32)oc1=O)c1nc2cc3c(cc2s1)OCCO3 | -61.2* | 18.4µM* | -24.9 | -13.5 | 1.3% | 20.6µM*
CCOc1cc2c(cc1O)CCC1C2CCC2(C)C(O)CCC12 (stereo not drawn) | 10.4 | 0.259µM* | -4.9 | 0.8 | x | 0.206µM*
